Measurements reported in the supplement of paper PMC12067093, “Discovery and optimisation of a covalent ligand for TRIM25 and its application to targeted protein ubiquitination” (Chemical Science, 2025).
Of roughly 21,000 targets only a part is listed; those with the largest changes were picked by preference.

Compound: Cc1cc(ccc1-c1ccccc1)C(=O)N1CCCN(CC1)C(=O)CCl [compound 10]
Assay: probe-labelled cysteine peptide fold change vs DMSO (competition) (log2 fold change); higher = less target engagement (more negative = stronger competition)
Details: THP-1, incubation time: 4 h
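Further: competitive profiling in live THP-1 cells: cysteine peptides tagged with an iodoacetamide desthiobiotin (IA-DTB) probe, intensity after compound treatment relative to DMSO-treated cells.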

Sequence of UniProt Q14694 (Q14694 whole entry, looked up): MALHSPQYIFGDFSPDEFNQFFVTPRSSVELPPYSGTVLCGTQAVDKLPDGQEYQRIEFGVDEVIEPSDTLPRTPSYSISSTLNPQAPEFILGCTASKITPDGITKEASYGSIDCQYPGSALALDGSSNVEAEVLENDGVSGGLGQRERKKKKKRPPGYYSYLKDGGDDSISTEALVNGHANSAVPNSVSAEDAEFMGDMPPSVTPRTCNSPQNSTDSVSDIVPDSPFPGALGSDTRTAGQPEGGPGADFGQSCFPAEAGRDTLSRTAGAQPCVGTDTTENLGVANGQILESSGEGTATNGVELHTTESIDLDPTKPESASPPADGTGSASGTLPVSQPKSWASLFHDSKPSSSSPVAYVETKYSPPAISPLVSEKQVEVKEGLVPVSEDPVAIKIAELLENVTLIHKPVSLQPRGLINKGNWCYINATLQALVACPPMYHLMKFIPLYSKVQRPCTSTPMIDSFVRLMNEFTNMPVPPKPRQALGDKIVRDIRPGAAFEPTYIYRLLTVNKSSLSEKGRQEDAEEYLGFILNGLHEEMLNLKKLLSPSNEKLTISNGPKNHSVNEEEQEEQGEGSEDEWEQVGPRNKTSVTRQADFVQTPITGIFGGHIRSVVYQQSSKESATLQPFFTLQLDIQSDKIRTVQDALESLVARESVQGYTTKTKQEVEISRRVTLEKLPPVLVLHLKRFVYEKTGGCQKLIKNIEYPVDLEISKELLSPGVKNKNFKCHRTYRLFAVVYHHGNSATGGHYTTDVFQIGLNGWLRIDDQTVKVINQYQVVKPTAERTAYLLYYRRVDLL
Sequence of UniProt Q5ST30 (Q5ST30 whole entry): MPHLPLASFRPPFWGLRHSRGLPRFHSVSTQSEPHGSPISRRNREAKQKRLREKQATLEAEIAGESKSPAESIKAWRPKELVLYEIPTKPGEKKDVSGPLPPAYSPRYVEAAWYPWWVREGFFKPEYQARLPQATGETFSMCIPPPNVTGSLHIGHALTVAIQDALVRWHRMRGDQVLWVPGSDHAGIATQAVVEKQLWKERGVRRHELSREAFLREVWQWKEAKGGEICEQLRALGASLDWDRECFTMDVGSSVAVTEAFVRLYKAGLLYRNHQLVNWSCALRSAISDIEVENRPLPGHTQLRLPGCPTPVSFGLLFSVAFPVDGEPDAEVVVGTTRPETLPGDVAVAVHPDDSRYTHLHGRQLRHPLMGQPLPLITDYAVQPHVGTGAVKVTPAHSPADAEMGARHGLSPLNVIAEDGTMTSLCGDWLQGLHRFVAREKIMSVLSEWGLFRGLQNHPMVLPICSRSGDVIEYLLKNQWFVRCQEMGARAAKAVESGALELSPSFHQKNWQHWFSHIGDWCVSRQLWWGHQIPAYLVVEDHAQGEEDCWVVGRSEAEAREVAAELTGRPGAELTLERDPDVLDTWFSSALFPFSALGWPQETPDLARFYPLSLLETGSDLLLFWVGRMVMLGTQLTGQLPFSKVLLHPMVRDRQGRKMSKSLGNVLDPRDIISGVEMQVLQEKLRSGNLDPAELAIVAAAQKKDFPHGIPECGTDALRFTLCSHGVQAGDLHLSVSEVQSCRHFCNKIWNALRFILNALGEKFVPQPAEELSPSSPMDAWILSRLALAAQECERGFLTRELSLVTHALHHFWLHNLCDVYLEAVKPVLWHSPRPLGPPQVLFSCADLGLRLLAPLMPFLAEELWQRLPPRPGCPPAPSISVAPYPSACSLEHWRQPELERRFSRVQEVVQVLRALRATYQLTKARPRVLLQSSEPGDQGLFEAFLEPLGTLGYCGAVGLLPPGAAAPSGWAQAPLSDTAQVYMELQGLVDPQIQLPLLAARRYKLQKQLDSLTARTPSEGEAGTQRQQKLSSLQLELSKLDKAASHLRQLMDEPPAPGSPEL
Sequence of UniProt O60858 (O60858 whole entry, looked up): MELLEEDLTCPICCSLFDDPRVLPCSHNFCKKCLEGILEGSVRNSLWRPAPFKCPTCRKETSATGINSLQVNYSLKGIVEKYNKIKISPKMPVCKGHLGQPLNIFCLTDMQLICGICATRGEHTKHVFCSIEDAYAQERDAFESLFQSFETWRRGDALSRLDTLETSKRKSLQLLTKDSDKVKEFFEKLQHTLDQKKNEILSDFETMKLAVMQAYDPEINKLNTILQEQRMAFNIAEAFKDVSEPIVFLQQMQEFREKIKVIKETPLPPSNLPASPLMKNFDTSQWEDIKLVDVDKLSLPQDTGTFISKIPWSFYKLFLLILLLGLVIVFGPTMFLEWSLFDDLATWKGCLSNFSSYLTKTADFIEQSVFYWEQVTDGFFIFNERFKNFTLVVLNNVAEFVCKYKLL
Sequence of UniProt Q96S82 (Q96S82 whole entry): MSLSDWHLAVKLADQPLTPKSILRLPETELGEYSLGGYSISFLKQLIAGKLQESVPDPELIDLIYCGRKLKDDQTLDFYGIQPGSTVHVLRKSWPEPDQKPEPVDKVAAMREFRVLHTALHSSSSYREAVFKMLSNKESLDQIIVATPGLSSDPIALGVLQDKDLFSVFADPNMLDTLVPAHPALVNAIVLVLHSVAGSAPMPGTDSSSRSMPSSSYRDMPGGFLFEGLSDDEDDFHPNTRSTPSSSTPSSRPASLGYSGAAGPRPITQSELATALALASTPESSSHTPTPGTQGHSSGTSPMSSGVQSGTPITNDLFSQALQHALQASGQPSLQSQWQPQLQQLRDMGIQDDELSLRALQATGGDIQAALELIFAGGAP
Sequence of UniProt Q9H0U9 (Q9H0U9 whole entry): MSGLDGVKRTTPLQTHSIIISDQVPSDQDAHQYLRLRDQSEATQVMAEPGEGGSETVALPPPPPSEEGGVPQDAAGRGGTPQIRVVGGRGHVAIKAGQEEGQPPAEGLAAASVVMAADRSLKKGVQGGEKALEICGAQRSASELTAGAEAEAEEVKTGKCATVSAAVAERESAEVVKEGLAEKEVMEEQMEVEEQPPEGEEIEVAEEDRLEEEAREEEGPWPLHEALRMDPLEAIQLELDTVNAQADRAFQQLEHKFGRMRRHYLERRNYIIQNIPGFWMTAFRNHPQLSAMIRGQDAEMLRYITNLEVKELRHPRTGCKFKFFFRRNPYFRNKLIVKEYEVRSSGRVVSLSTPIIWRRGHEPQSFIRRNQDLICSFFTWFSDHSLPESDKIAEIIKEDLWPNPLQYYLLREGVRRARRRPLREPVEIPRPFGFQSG
Sequence of UniProt P29597 (P29597 whole entry, looked up): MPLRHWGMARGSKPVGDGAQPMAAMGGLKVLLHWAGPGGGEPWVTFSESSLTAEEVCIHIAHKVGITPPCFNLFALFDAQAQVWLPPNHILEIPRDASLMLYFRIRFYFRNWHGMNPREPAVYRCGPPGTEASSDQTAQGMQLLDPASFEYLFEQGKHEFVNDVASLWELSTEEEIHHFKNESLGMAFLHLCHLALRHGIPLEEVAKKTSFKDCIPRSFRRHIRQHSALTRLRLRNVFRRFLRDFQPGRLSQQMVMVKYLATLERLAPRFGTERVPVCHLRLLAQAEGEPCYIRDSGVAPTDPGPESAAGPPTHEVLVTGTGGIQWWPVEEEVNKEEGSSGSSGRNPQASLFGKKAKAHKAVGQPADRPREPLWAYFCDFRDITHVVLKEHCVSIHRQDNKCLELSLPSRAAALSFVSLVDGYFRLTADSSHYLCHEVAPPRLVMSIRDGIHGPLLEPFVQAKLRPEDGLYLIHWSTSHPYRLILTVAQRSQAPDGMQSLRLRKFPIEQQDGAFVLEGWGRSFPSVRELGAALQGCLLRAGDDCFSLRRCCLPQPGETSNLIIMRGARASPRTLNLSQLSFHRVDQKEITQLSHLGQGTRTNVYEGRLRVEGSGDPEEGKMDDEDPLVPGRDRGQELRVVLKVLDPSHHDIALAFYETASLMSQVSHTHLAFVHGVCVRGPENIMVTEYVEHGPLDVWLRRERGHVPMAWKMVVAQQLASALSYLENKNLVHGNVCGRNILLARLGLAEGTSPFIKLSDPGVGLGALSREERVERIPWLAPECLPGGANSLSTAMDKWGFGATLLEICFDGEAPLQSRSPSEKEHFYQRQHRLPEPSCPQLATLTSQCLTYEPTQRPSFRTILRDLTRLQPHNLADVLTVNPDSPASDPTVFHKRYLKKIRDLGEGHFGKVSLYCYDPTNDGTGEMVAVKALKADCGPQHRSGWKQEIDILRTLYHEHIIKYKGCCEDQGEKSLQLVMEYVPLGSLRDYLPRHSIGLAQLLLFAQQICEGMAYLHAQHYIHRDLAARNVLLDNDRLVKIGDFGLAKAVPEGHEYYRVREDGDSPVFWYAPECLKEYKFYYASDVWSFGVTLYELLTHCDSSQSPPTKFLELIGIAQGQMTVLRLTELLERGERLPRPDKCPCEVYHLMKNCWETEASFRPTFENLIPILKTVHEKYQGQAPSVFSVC
Sequence of UniProt Q9ULW0 (Q9ULW0 whole entry, looked up): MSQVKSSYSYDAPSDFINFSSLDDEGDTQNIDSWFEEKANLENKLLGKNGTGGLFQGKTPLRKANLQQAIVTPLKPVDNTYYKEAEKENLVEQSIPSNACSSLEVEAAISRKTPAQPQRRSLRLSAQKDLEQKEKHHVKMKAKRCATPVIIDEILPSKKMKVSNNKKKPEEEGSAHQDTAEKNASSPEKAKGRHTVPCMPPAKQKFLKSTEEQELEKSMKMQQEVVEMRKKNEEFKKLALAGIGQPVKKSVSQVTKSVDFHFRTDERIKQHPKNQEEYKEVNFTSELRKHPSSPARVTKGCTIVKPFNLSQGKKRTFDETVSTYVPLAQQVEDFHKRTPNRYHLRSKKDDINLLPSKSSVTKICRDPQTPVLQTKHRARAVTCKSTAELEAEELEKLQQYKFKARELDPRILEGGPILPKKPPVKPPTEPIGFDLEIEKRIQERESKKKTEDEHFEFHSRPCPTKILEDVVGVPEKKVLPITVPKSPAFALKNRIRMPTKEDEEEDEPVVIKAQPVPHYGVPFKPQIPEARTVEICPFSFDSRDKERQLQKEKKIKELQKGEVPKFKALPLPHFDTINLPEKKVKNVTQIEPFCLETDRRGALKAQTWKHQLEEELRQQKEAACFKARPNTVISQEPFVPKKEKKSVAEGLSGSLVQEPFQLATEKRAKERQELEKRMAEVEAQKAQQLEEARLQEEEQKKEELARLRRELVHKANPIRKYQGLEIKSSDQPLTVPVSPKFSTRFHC

Target	probe-labelled cysteine peptide fold change (10 µM)	probe-labelled cysteine peptide fold change (50 µM)
TUBG1_P23258_138_IHEDIFDIIDREADGSDSLEGFVLCHSIAGGTGSGLGSYLLER<|>TUBG2_Q9NRH3_138_IHEDIFDIIDREADGSDSLEGFVLCHSIAGGTGSGLGSYLLER (UniProt Q9NRH3+P23258)	0.194	-0.0593
TTLL12_Q14166_126_ESGLQAAHPNSIFLIDHAWTCR (UniProt Q14166)	0.0995	0.0514
TRIM13_O60858_106_GHLGQPLNIFCLTDMQLICGICATR (UniProt O60858)	0.0739	-0.215
UBAP2_Q5T6F2_71_NQDECIVALHDCNGDVNK (UniProt Q5T6F2)	0.0613	-0.0464
UBL7_Q96S82_66_LQESVPDPELIDLIYCGR (UniProt Q96S82)	-0.109	-0.328
TUBAL3_A6NHL2_322+323_YMACCLLYR<|>TUBA1B_P68366_315+316_YMACCLLYR<|>TUBA4A_Q9BQE3_315+316_YMACCLLYR (UniProt P68366+Q9BQE3+A6NHL2)	-0.349	-0.661
USP10_Q14694_456_VQRPCTSTPMIDSFVR (UniProt Q14694)	-0.0395	-0.00663
TPX2_Q9ULW0_301_GCTIVK (UniProt Q9ULW0)	0.583	0.294
VARS2_Q5ST30_549_QLWWGHQIPAYLVVEDHAQGEEDCWVVGR (UniProt Q5ST30)	0.149	0.141
TYK2_P29597_736_NLVHGNVCGR (UniProt P29597)	-0.00731	-0.24
TSPYL1_Q9H0U9_375_NQDLICSFFTWFSDHSLPESDK (UniProt Q9H0U9)	0.781	1.06
